# PubChem BioAssay AID1347076 (National Center for Advancing Translational Sciences (NCATS), 2019)
# Screen size: about 400,000 compounds; about 13,000 (3.2%) were called active. Another 18% or so got no clear call; they are omitted. Calls come from the whole dose curve; as a rule, active = well fitted cell-killing curve with a large enough effect; inconclusive = small, poorly fitted or top-dose-only effect, or effect the other way; inactive = flat fitted curve, though single readings scatter. What follows is part of a selection rich in actives, with near analogues and random picks from the rest. Entries that show only a call come without a potency.
# Test: qHTS assay for MDR1-selective chemotherapeutics: Primary screen using the drug-selected MDR subline cells KB-V1; note: nearly all actives have a fitted effect of over 60% in size
# Conditions: KB-V1 MDR cells viability, CellTiter-Glo, 72 h; series mostly up to 46.1 µM
# Procedure, shortened: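 Cytotoxicity via CellTiter-Glo luminescence after 72 h compound exposure at 37 degrees C. Cells: drug-selected KB-V1 line, DMEM phenol-red free plus 10% FBS. Compounds tested at multiple concentrations; normalized data fitted to concentration-effect curves.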
# Potency is the fitted concentration of half-maximal effect.
row,SMILES,Potency
1,Cc1c(Cl)cccc1NC(=O)C1CCCN(C(=O)c2cnn(-c3ccccc3)c2-n2cccc2)C1 (stereo unspecified),inactive
2,CC1(C(=O)NS(=O)(=O)c2ccc3ccccc3c2)CCN1C(=O)C1(c2ccc(Cl)cc2)CCC1 (stereo unspecified),inactive
3,CN(C)c1ccc(/C=C/c2c3ccccc3nc3ccccc23)cc1,inactive
4,CCCC(NCC(=O)Nc1ccccc1C(=O)NC1CC1)c1ccccc1 (stereo unspecified),inactive
5,CN(Cc1ccccc1)C(=O)c1cn(C)c2ccc(S(=O)(=O)N3CCCCC3)cc2c1=O,inactive
6,Cn1c(SCC(=O)OC2CCCCC2)nnc1-c1ccc(S(=O)(=O)N2CCCC2)cc1,inactive
7,Cc1ccc(NC(=O)CSc2nc(CSc3ccc(C)cc3)cc(=O)[nH]2)cc1,inactive
8,CCc1ccc(-c2nn3c(C)nnc3s2)cc1NC(=O)c1ccc(-c2cccc(Cl)c2)o1,inactive
9,O=C(CNCc1ccc(F)cc1)Nc1ccccc1-c1ccccc1,13 µM (active)
10,Cc1cc2c(C)nc(N/N=C/c3ccccc3)nc2o1,23.1 µM (active)
11,CN(C)c1ccc(/C=C/c2sc3ccccc3[n+]2CCCCBr)cc1,inactive
12,Cc1ccc(S(=O)(=O)N2CCOCC2)cc1NC(=O)c1ccncc1,inactive
13,Cn1nnnc1SCC(=O)Nc1cccc(S(=O)(=O)N2CCCCC2)c1,20.6 µM (active)
14,O=C(Nc1nc2ccc([N+](=O)[O-])cc2s1)c1ccc(S(=O)(=O)N2CCCc3ccccc32)cc1,1.03 µM (active)
15,CCc1ccc(N(CC)C(=O)CCn2cnc3onc(-c4ccc(F)cc4)c3c2=O)cc1,inactive
16,Cc1ccc(S(=O)(=O)NC2CCCCCC2)cc1,20.6 µM (active)
17,CC(=O)NCCC(=O)Nc1cc(S(=O)(=O)N2CCOCC2)ccc1N1CCOCC1,inactive
18,COc1cc(OC)cc(C(=O)NC(C(=O)N2CCC2)C(C)C)c1 (stereo unspecified),inactive
19,COc1cc(OC)cc(C2=Cc3ccccc3C(CC(=O)c3ccco3)N2c2ccc(-c3cnc(OC)nc3)cc2)c1 (stereo unspecified),inactive
20,O=C(NCCN1CCOCC1)C1CCN(S(=O)(=O)c2ccccc2)CC1,inactive
21,CCc1nc2ccc(C(=O)N3CCC(O)(Cc4ccccc4)CC3)cn2c1N(C)C(=O)Cc1ccccc1,inactive
22,ClC/C=C/C[n+]1ccccc1Cl,inactive

row,SMILES,Potency
1,N#CCC(=O)N/N=C/c1cn(Cc2ccc3ccccc3c2)c2ccccc12,inactive
2,CC(C)(C)Cc1c(C2CCCCC2)nc2ccc(Br)cn12,inactive
3,CCCCNC(=O)CCNC(=O)c1ccc(C(C)(C)C)cc1,14.6 µM (active)
4,O=S1(=O)CC(N2CCN(CCO)CC2)CN1Cc1cn(Cc2cccc(Cl)c2)nn1 (stereo unspecified),inactive
5,C=CCn1c(C)cc(C2=NNC(=NCC)SC2)c1C,inactive
6,CCOC(=O)c1c(NC(=O)Cc2coc3ccc(CC)cc23)sc2c1CCC2,inactive
7,COc1cc(C(O)c2nc(-c3cccc(C(=O)O)c3)cs2)ccc1F (stereo unspecified),inactive
8,Nc1nc(N)c(N=O)c(N)n1,inactive
9,CCOC(=O)c1c(C)[nH]c(C)c1S(=O)(=O)N1CCC(C(=O)Nc2ccc(C)c(Cl)c2)CC1,inactive
10,Cc1ccccc1S(=O)(=O)NC(=O)C1(C)CCN1C(=O)C1(c2ccc(Cl)cc2)CC1 (stereo unspecified),inactive
11,COc1ccc(C2CC(=O)N(Cc3ccccc3C)c3c2c(C)nn3-c2nc(C)cc(C)n2)c(OC)c1 (stereo unspecified),inactive
12,CCCCn1c(CNC(=O)C23CC4CC(CC(C4)C2)C3)nnc1SCC(=O)Nc1ccc(C)cc1,inactive
13,O=C(NCc1ccccc1)C1c2ccccc2OCC(=O)N1CCCN1CCOCC1 (stereo unspecified),inactive
14,CC1(C(=O)NS(=O)(=O)c2ccccc2)CCN1C(=O)c1ccccc1 (stereo unspecified),inactive
15,Cc1ccc(C(=O)OCC(=O)NC2CCCCCCC2)cc1C,inactive
16,COc1ccccc1Cc1c(-c2ccc(Cl)cc2)nc2c3ccccc3ccn12,inactive
17,COc1ccc(CCNc2nc(-c3ccc(F)cc3)cc(C(F)(F)F)n2)cc1OC,inactive
18,CCC(=O)Nc1sc(C(=O)Nc2ccccc2)c(C)c1C(=O)OC,inactive
19,Clc1cccc(Cc2c(-c3cccc(Cl)c3)nc3ccc(Cl)cn23)c1,inactive
20,Oc1ccc(Br)cc1/C=N/Nc1ccccn1,inactive
21,O=C(c1ccc(S(=O)(=O)N2CCOCC2)cc1)N1CCN(c2ccccc2)CC1,16.4 µM (active)
22,CCOC(=O)[C@]12CCC=C1N(Cc1ccco1)C(=O)[C@H](CC(=O)N1CCSCC1)C2,inactive

row,SMILES,Potency
1,COc1ccc(-c2c(C#N)cnc(C)c2C)c(O)c1OC,inactive
2,Cc1ccc(S(=O)(=O)Nc2nc(C)cc(-n3nc(C)cc3C)n2)cc1,inactive
3,CC(NC(=O)c1ccccc1F)c1cccc2ccccc12 (stereo unspecified),inactive
4,O=C(N/N=C/c1cccc(OCc2ccccc2)c1)c1ccc(Br)o1,inactive
5,Nc1ncnc2c1ncn2[C@@H]1O[C@H](C(=O)N2CCCN(Cc3ccccc3F)CC2)[C@@H](O)[C@H]1O,inactive
6,CC(C)CCC(=O)Nc1cc(S(=O)(=O)N2CCOCC2)ccc1N1CCCC1,inactive
7,CC1(C)CC(=O)c2cc(C(=O)NCc3ccccc3)c(=O)[nH]c2C1,inactive
8,O=C(NCC(O)c1nc2ccccc2[nH]1)c1ccc(Br)cc1 (stereo unspecified),inactive
9,CCOC(=O)C1CCN(C(=O)c2oc3ccc(S(=O)(=O)N4CCCCCC4)cc3c2C)CC1,inactive
10,CCc1c(C)nc(N2CCN(Cc3ccccc3)CC2)[nH]c1=O,inactive
11,Cn1c(=O)c2c(nc(Br)n2CCSc2nc3ccccc3o2)n(C)c1=O,6.51 µM (active)
12,CN(C)CCCOc1ccc(-c2ccc3nccn3c2)cn1,inactive
13,CCCCc1ccc(S(=O)(=O)NC(=O)C2(C)CCN2C(=O)c2c(C)noc2C)cc1 (stereo unspecified),inactive
14,O=C(CCC1CCCC1)N=C1SC2CS(=O)(=O)CC2N1Cc1ccccc1 (stereo unspecified),inactive
15,COc1ccccc1C(=O)NC(CCSC)C(=O)N1CCN(C(C)=O)CC1 (stereo unspecified),inactive
16,Cc1ccc(C(=O)NC(C)C(c2cccs2)N2CCOCC2)cc1C (stereo unspecified),inactive
17,CC(=O)NCCn1c(SCC(=O)Nc2ccc(C)cc2)nc2ccccc2c1=O,inactive
18,CCOC(=O)c1c(-c2cccc(C)c2)csc1NC(=O)c1c(-c2ccccc2)noc1C,11.6 µM (active)
19,C/C(=N\Nc1ncc(Cl)cc1Cl)c1ccc(S(=O)(=O)NCc2ccco2)cc1,2.06 µM (active)
20,CCCNC(=O)C1(C)CCN(C(=O)c2ccccc2OC(F)(F)F)C1 (stereo unspecified),inactive
21,Nc1nc2c(ncn2[C@@H]2O[C@H](CNS(=O)(=O)N3CCc4ccccc4C3)[C@@H](O)[C@H]2O)c(=O)[nH]1,inactive
22,N#Cc1ccc(-c2ccc3nccn3c2)cc1,inactive

row,SMILES,Potency
1,Cc1cc(C(=O)NNC(=S)NC(C)c2ccccc2)cs1 (stereo unspecified),14.6 µM (active)
2,Cc1cc(C(=O)OCC(=O)NCc2ccco2)c(C)n1-c1ccccc1,2.59 µM (active)
3,O=C(OC12CC3CC(CC(C3)C1)C2)c1ccc(NCc2cc(O)ccc2O)cc1,14.6 µM (active)
4,COc1ccc(C(=O)Nc2ncc3c(n2)-c2ccccc2CC3)cc1,13 µM (active)
5,COc1ccccc1OCCCCCCN1CCN(C)CC1,inactive
6,N#CCc1c[nH]c2ccc([N+](=O)[O-])cc12,inactive
7,Cc1cccc(C)c1NC(=O)CN1CCN(c2ccc(F)cc2)CC1,inactive
8,Cc1ccccc1CN1C(=O)CSCC1(C)C(=O)Nc1c(C)cccc1C (stereo unspecified),inactive
9,COc1cc(F)ccc1-c1cc(C(=O)NCC2CCCCC2)[nH]n1,inactive
10,CN(C(=O)COC(=O)CNC(=O)C12CC3CC(CC(C3)C1)C2)c1ccccc1,inactive
11,CCCNC(=O)C1(C)CCN1C(=O)C1(c2ccccc2)CC1 (stereo unspecified),inactive
12,c1ccc(Cn2nnc3c(NCC4CC4)ncnc32)cc1,inactive
13,CCOC(=O)N/N=C/c1cn(Cc2ccccc2Cl)c2ccccc12,5.8 µM (active)
14,O=C(NNC(=O)c1ccccc1O)c1ccccc1O,0.517 µM (active)
15,CC1(C)Cc2ccccc2-c2c[nH]c(=O)n21,inactive
16,C[C@H](CO)N1C[C@H](C)[C@@H](CN(C)C(=O)c2cnccn2)Oc2ncc(Br)cc2C1=O,inactive
17,O=C(N[C@H]1CC[C@H](CC(=O)N2CCCCC2)O[C@@H]1CO)c1cccc(F)c1,inactive
18,O=C(CCc1ccccc1)NCc1ccc2c(c1)CCN2C(=O)c1ccccc1,inactive
19,CC(=O)c1ccccc1NC(=O)COC(=O)C1COc2ccccc2O1 (stereo unspecified),inactive
20,CC1Cc2ccccc2N1C(=O)CSc1nnc(-c2ccc(S(=O)(=O)N3CCCC3)cc2)n1C (stereo unspecified),16.4 µM (active)
21,O=[N+]([O-])c1ccc(NCCCN2CCOCC2)c(Cl)c1,inactive
22,COc1cccc(CNC(=O)C(NS(=O)(=O)c2ccc3nc(C)sc3c2)C(C)C)c1 (stereo unspecified),inactive

row,SMILES,Potency
1,Cc1ccnc(N2CCC(C(=O)NC3CCCCCC3)CC2)n1,16.4 µM (active)
2,COc1cc2nc(C#Cc3nc4cc(OC)c(OC)cc4[nH]3)[nH]c2cc1OC,inactive
3,O=C(COc1cc(Cl)c(Cl)cc1Cl)NC(=O)NC1CCCC1,inactive
4,O=C(CSc1nc2cccc(F)c2c(=O)n1-c1ccccc1)Nc1ccc2c(c1)CCC2,inactive
5,COc1ccccc1Cc1c(-c2ccc(Cl)cc2)nc2ccc(Cl)cn12,inactive
6,COc1ccc(C(=O)N2CC3(C)CC2CC(C)(C)C3)cc1OC (stereo unspecified),23.1 µM (active)
7,O=C(C=CC(=O)Nc1ccc(F)cc1F)Nc1ccc(F)cc1F,inactive
8,O=C(Nc1ccc(C(=O)O)cc1)/C(=C\c1ccccc1)NC(=O)c1ccc(Br)cc1,inactive
9,CN1CCN(S(=O)(=O)c2cccc(C(=O)N3CCc4ccccc43)c2)CC1,inactive
10,CN(C)CCNC(=O)c1ccc(Cl)c2cc3ccccc3nc12,2.06 µM (active)
11,CC1(C(=O)NS(=O)(=O)c2ccccc2)CCN1C(=O)C1CCCCC1 (stereo unspecified),inactive
12,Cc1cccc(N(CC(O)CN(C)C)S(=O)(=O)c2ccccc2)c1 (stereo unspecified),inactive
13,Cc1nc(CNS(=O)(=O)c2cccnc2)cs1,inactive
14,CCOC(=O)c1ccc(NC(=O)Cn2cnc3cc(C)c(C)cc32)cc1,inactive
15,COc1ccc(CC(N)c2csc(NC(=O)Cc3ccccc3)n2)cc1 (stereo unspecified),inactive
16,COc1ccc(/C=C/c2ccccn2)cc1OC,inactive
17,OC(c1ccccc1)c1nc(/C=C/c2ccc(C(F)(F)F)cc2)cs1 (stereo unspecified),inactive
18,CCCNC(=O)C1(C)CCCN(C(=O)c2cccc(OC(C)=O)c2C)C1 (stereo unspecified),inactive
